High-throughput results from PubChem.
Pf growth 48h: Primary qHTS for delayed death inhibitors of the malarial parasite plastid, 48 hour incubation; Potency, µM (highest dose often 28.7 µM), inactives show at the top dose activity change, negative = inhibition, hits mostly inhibitors; 310,000 tested, 5.9% active; P. falciparum luciferase growth in erythrocytes, 48 h; also: % is scaled to controls: 0 for no effect and ±100 for the full control effect
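Compounds are pin-transferred into medium, infected erythrocytes (2% hematocrit, 0.1% parasitemia final) are added, and plates sit one parasite generation at 37 C in 5% CO2. Detection reagent is then added and luminescence measured.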
AMA1 RON2 block: qHTS for Inhibitors of AMA1-RON; Towards Development of Antimalarial Drug Lead: Primary Screen; Plasmodium falciparum AMA1 (3D7) - RON2 peptide interaction; AlphaScreen AMA1-biotinylated RON2 peptide binding; Potency, µM (top dose mostly 58.2 µM), inactives show at the highest dose activity change, negative = inhibition, usual class: inhibitors; 360,000 tested, 0.2% active;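 also: 0% = vehicle wells and -100% = peptide control; nearly all actives have a fitted effect of over 45% in size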
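AMA1 (3D7) with his tag at 25 nM final met compounds first, then biotinylated RON2 peptide at 25 nM; detection used donor plus acceptor beads, 10 µg/mL apiece, read by AlphaScreen after 30 min at room temperature.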
Pf growth 96h: Primary qHTS for delayed death inhibitors of the malarial parasite plastid, 96 hour incubation; P. falciparum luciferase reporter growth, 96 h; 320,000 tested, 6.9% active; Potency, µM (series often up to 28.7 µM), for the others: at the highest dose activity change, negative = inhibition, hits mostly inhibitors; also: % is scaled to controls: 0 for no effect and ±100 for the full control effect
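P. falciparum expressing integrated firefly luciferase grown in erythrocytes (2% hematocrit, 0.05% parasitemia final) with compounds for 96 hours at 37 C, 5% CO2. Growth inhibition read as loss of luminescence after adding luciferase detection reagent.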
HCV inh: qHTS Assay for Inhibitors of Hepatitis C Virus (HCV); Huh7.5.1 HCVcc-Cre infection, luciferase reporter, 44 h; Potency, µM (titrated, usually from 41.8 µM), without a hit: at the highest dose activity change, negative = inhibition, usual class: inhibitors; 340,000 tested, 3.4% active; also: % is scaled to controls: 0 for no effect and ±100 for the full control effect
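Whole-lifecycle infectious HCVcc-Cre system; cells 1,000/well, compound then virus (~0.5 moi) added 4 h after plating, 44 h culture. Luciferase read 15 sec following 15 min substrate incubation, room temp.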
SARS PLpro yeast: qHTS of Yeast-based Assay for SARS-CoV PLP | S. cerevisiae expressing SARS-CoV PLpro, growth rescue | Potency, µM (doses to about 32.9 µM), for the others: at the top dose activity, positive = growth rescue, actives largely listed as activators | 330,000 tested, 0.19% active | AID 485353, 2010; calls by dose curve; also: 0% is about no effect; nearly all actives have a fitted effect of over 55% in size
NS1 inh: qHTS Assay for Inhibitors of Influenza NS1 Protein Function | Potency, µM (series often up to 46.1 µM), for inactives: top-dose activity, positive = more growth | AID 2326, 2010 | 270,000 tested, 0.4% active; calls by dose curve; also: actives are rising curves; nearly all actives have a fitted effect of over 50% in size
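Growth recovery, yeast-based: influenza A NS1 expressed in S. cerevisiae causes slow growth, and suppressors are detected by OD600. The parent strain without NS1 is used as positive control.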
* marks the source's active call; other numbers are inactive results; ? = inconclusive; . = no result shown; [ ] = dose if it differs, or a comment. This is a sample that favours compounds with a hit; in the whole collection about 12% have one here. Unless noted, calls follow the shape of the dose curve; as a rule, active = well fitted curve in the direction sought with a large enough effect; inconclusive = small, poorly fitted or top-dose-only effect, or another doubt; inactive = no such curve, though single readings can be large; an effect the other way counts as inactive or inconclusive. Potency is read from the fitted curve at half-maximal effect.

SMILES	Pf growth 48h	AMA1 RON2 block	Pf growth 96h	HCV inh	SARS PLpro yeast	NS1 inh
NC(=S)c1ccc[n+]([C@@H]2O[C@@H](COP(=O)([O-])OP(=O)(O)OC[C@H]3O[C@@H](n4cnc5c(N)ncnc54)[C@H](OP(=O)(O)O)[C@H]3O)C(O)C2O)c1 (some centres undefined)	.	.	.	.	.	-15.6%
Cn1c(=O)c2c(nc(CN3CCOCC3)n2CCN2CCOCC2)n(C)c1=O	3.7%	15.1%	-81.1%	14.1%	2.7%	-3.1%
CCOc1ccc(CCNC(=O)CS(=O)(=O)Cc2nc(-c3ccc(OC)cc3)oc2C)cc1	-17.2%	-6.7%	87.0%	-13.2%	6.7%	26.8%
COc1ccc(CNc2cc(C)ccc2C)c(OC)c1OC	?	-12.9%	.	?	-2.8%	-6.9%
CC(=O)NCc1nc2ccccc2n1Cc1ccccc1F	34.5%	-16.8%	2.08µM*	13.3%	-6.6%	-3.1%
COCCn1cnc2c1c(=O)n(CC(=O)NC(=O)NC(C)(C)C)c(=O)n2Cc1ccccc1	?	-13.1%	0.262µM*	2.6%	4.4%	3.4%
CCOCCCNc1c2c(nc3cc(-c4ccc(F)cc4)nn13)CCC2	5.0%	2.8%	?	-0.5%	1.5%	.
CC1CC(=O)Nc2ccccc2N1C(=O)Cn1cnc2ccccc2c1=O (centres undefined)	2.7%	-2.7%	-0.4%	15.7%	-0.8%[6.58 µM]	.
Oc1ccccc1CN1CCCC(N2CCN(c3cccc(C(F)(F)F)c3)CC2)C1 (centres undefined)	1.47µM*	-7.7%	147.6%	-18.9%	-5.4%	-18.4%
Cc1ccnn1C(C)C(=O)O (centres undefined)	1.4%	-13.5%	-5.3%	0.7%	3.4%	.
COc1ccc(N(C(C)=O)S(=O)(=O)c2cc(OC)ccc2OC)cc1	-21.8%	-3.6%	8.28µM*	-3.5%	3.3%	-6.5%
Cc1ccc(S(=O)(=O)N2CCOCC2)cc1C(=O)Nc1ccc(N2CCCCCC2)cc1	?	?	?	5.01µM*	4.2%	.
C=C(C)c1cccc(C(C)(C)NC(=O)N2CCC(C)CC2)c1	.	19.5%	-8.2%	0.6%	-3.5%	-3.5%
O=C(CN1C(=O)/C(=C/c2ccccc2F)Sc2ccccc21)NCC1CCCO1 (centres undefined)	-2.6%	5.0%	-4.3%	?	0.9%	-11.6%
COc1ccccc1NC(=S)N(Cc1ccc(C)cc1)Cc1cccnc1	13.3%	8.4%	?	5.4%	2.5%	.
CCN(CC)CCNCC(O)(c1ccc(Cl)cc1)c1ccc(Cl)cc1	?	13.4%	11.7µM*	?	-1.3%	.
COc1ccc(S(=O)(=O)N2CCN(CC(O)COc3ccc(CC#N)cc3)CC2)cc1OC (centres undefined)	-20.2%	-0.8%	?	16.3%	6.5%	-2.2%
Nc1cc(Cl)nc(N/N=C/c2ccccc2[N+](=O)[O-])n1	129.6%	2.2%	6.57µM*	-7.6%	6.2%	8.6%
COc1ccc(C(=O)Nc2cc3c(cc2N2CCCCC2)n(C)c(=O)n3C)cc1OC	?	-0.5%	?	?	4.0%	1.9%
O=C(Nc1ccc(Cl)cc1)c1cc2c(cc1O)[nH]c1ccccc12	10.4µM*	-11.6%	?	?	-5.0%	-106.8%
Cc1cc(-c2nc3ncccc3o2)ccc1NC(=O)CC(C)C	8.2%	0.1%	4.15µM*	7.3%	18.0%	-43.6%
COc1cc(Br)c(/C=C/c2ccc3cccc(O)c3n2)cc1OC	2.62µM*	106.0%	2.08µM*	10µM*	-1.0%	3.2%
COc1ccccc1CCNC1CCC(C(C)(C)C)CC1 (centres undefined)	2.33µM*	-8.3%	2.62µM*	?	-3.3%	-19.9%
CCOC(=O)c1cnc2ccc(OCC)cc2c1N(C)Cc1ccccc1	?	-16.9%	?	11.2µM*	-46.3%	-17.6%
COc1cccc(C(=O)NC2CCCC2)c1	13.8%	-1.7%	4.65µM*	1.5%	0.2%	4.8%
SMILES	Pf growth 48h	AMA1 RON2 block	Pf growth 96h	HCV inh	SARS PLpro yeast	NS1 inh
O=c1c2c(nc3nc(CCc4ccccc4)[nH]n13)CCC2	0.2%	-5.7%	?	7.0%	-0.2%	-2.6%
Cc1cc(C)n(CCNC(=O)CC2C(=O)NCCN2CC2CCCCC2)n1 (centres undefined)	13.3%	42.4%	-27.9%	11.7%	0.2%	0.3%
CC1(C)C2CC=C(CN3CCC(O)CC3)C1C2 (centres undefined)	6.1%	-7.9%	1.2%	9.1%	-1.1%	-3.3%[9.22 µM]
COc1ccc(/C=C/C(=O)OCC(=O)Nc2cc(S(=O)(=O)N(C)C)ccc2Cl)cc1	42.7%	-19.1%	24.4%	11.2%	1.6%	-10.3%
CN1C[C@@H]2C(c3ccc(C(F)(F)F)cc3)C3(c4ccccc4)CC2(C3)[C@H]1c1ccccc1 (some centres undefined)	?	?	?	22.2%	0.1%	?
CCOc1ccc(-c2nonc2NC(=O)c2ccco2)cc1	0.3%	-5.8%	10.4µM*	4.9%	3.8%	-37.9%
COc1ccc(NC(=O)CCCSc2nc(-c3ccco3)cc(C(F)(F)F)n2)cc1OC	-27.7%	-10.0%	5.5%	15.8µM*	-5.1%	-22.3%
CC(=O)N1N=C(c2ccccc2)CC1c1ccccc1 (centres undefined)	3.2%	5.0%	?	-0.7%	-5.3%	-20.8%
CC(=NNC(=S)N1CCN(c2ccccn2)CC1)c1ccccn1	.	13.8%	.	?	.	.
CN(Cc1ccc(Cl)cc1Cl)C(=O)c1cccc(S(=O)(=O)N2CCN(c3ccccc3)CC2)c1	?	-16.5%	?	12.6µM*	-7.3%	.
CC(C)CCOc1ncnc2c1sc1nc3c(cc12)CSC(C)(C)C3	11.7µM*	-3.0%	?	?	-1.2%	1.6%
CN(Cc1c(C(=O)N2CCCCCCC2)nc2ccc(Cl)cn12)C1CCOC1 (centres undefined)	-8.5%	5.4%	-1.0%	.	-6.0%	11.9%
COC(=O)CCCC(=O)N(C)CC1CCCN(CCc2ccccc2C)C1 (centres undefined)	.	-6.5%	.	1.4%	.	.
CCn1c(SCC(N)=O)nc2sc3c(c2c1=O)CCN(C)C3	1.31µM*	7.5%	?	-7.5%	-0.3%	10.8%
COc1ccccc1/C=C/C(=O)OCC(=O)NC(=O)NC1CCCC1	.	3.4%	.	-6.2%	-19.8%	.
C[C@@H](C(=O)Nc1cccnc1)n1c(=O)[nH]c2ccccc2c1=O	11.7µM*	-2.5%	?	5.9%	7.7%	3.4%
Cc1cc(OCCCCNC(C)C)cc(C(C)C)c1	?	-27.1%	6.57µM*	?	-10.0%	-14.6%
